The structures appear in SMILES notation. “And” between values parts separate entries of the source, which are not always exact repeats. Equal values may be shown once. Records with an inconclusive call do not appear. Where a call stands in place of a potency, no number is given. The source made the active and inactive calls. Calls come from the whole dose curve; as a rule, active = well fitted curve in the direction sought with a large enough effect; inconclusive = small, poorly fitted or top-dose-only effect, or another doubt; inactive = no such curve, though single readings can be large; an effect the other way counts as inactive or inconclusive.

The first assay concerns Zika virus NS2B-NS3 protease (linked construct). Briefly: Confirmatory screen NINDS AMC qHTS for Zika virus inhibitors (AID 1347152). Note: nearly all actives have a fitted effect of over 70% in size. Note: potency is the fitted concentration of half-maximal effect. The settings on record: Purified linked NS2B-NS3, AMC substrate fluorescence; series mostly up to 56.6 µM. The text has this: Assay Submitters (PI): Avindra Nath, Ph.D., National Institute of Neurological Disorders and Stroke (NINDS), Bethesda, MD Radhakrishnan Padmanabhan, Ph.D., Georgetown University (GU), Washington D.C. Zika Virus causes congenital defects, including microcephaly and is associated with Guillain-Barre syndrome, eningoencephalitis and myelitis in infected adult. […] Using a target-based approach, we hope to establish a screening paradigm to uncover novel, cell-active NS2B-NS3 protease (Zika Virus) specific inhibitors from NCATS' collection of small molecules using qHTS. […] Four assay panel was created to identify potential Zika Virus inhibitors. Namely, (1) GU unlinked NS2B-NS3 AMC tagged protease qHTS, (2) GU unlinked NS2B-NS3 Rhodamine tagged protease qHTS, (3) NINDS linked NS2B-NS3 AMC tagged protease qHTS, (4) NINDS linked NS2B-NS3 Rhodamine tagged protease qHTS. Active compounds were re-acquired and re-screened to confirm inhibition. Inhibitors were further screened against various confirmatory and counterscreens in dose response format. Early Translation Branch (ETB) National Center for Advancing Translational Sciences (NCATS), Rockville, MD National Institute of Health (NIH), Bethesda, Maryland
Materials: For the linked assay, Nath lab (NINDS) provided the purified linked NS2B-NS3 protease which is consists of hydrophilic domain of NS2B linked to the NS3 protease domain by a flexible (-[…]-) linker. Control compound aprotinin is obtained from Thermo Scientific (#78432; Waltham, Massachusetts). NS2B-NS3 AMC substrate (Bz-Nle-Lys-Arg-Arg-AMC; Nle-KRR-AMC) purchased from Bachem (#I-1995; Torrance, CA). Ac-VKTGKR-AMC purchased from Genscript or Bachem, Ac-FAAGKR-AMC purchased from Genscript, Ac-GLVKRR-AMC purchased from Genscript, Ac-LKKR-AMC purchased from Genscript. NINDS AMC linked NS2B-NS3 protease qHTS protocol: Briefly, 3 microL of Zika virus linked NS2B-NS3 protease (1 nM for linked final concentration), in assay buffer (10 mM Tris-HCl pH 8.0 with 0.01% Tween 20) was dispensed into a 1,536-well solid-bottom black plate (Greiner Bio One, Monroe, NC). Twenty-three nL of compounds (final concentration range 7.28 nM to 114 microM) or control Aprotinin (final concentration range 3.47 nM to 114 microM) were transferred via Wako Pin-tool (Wako Automation, Richmond, VA). Samples were incubated (room temperature, protected from light) for 15 minutes followed by a 1 microL AMC substrate addition of (final concentration of 10 microM; Km = 18.3 µM). Plates were then read immediately on a ViewLux High-throughput CCD imager (PerkinElmer, Waltham, MA) equipped with standard UV fluorescence optics (340(30) nm excitation, 450(20) nm emission) then incubated (room temperature, protected from light) for 15 minutes (~20% conversion). The change in fluorescence intensity over the 15-minute reaction period was normalized against no-inhibitor and no-enzyme controls and the resulting percent inhibition data were fitted to a 4-parameter Hill equation. Aprotinin was used as the intraplate control.
Consider `Cc1cnc(C(=O)NCCc2ccc(S(=O)(=O)NC(=O)NC3CCCCC3)cc2)cn1`, for which the Potency entry was “inactive”.
Same read-out and setting: under `O=C(c1ccc(F)cc1)C1CCN(CCn2c(=O)[nH]c3ccccc3c2=O)CC1` stands “inactive”.
On to `CC1COc2c(N3CCN(C)CC3)c(F)cc3c(=O)c(C(=O)O)cn1c23` (stereo not given), for which the Potency is 24.1 µM (active) and 27.1 µM (active).
As to `C[C@H]1c2cccc(O)c2C(O)=C2C(=O)[C@]3(O)C(O)=C(C(N)=O)C(=O)[C@@H](N(C)C)[C@@H]3[C@@H](O)[C@@H]21`, the Potency entry is “inactive”.
As for `CC(C)(C)C(=O)Oc1ccc(S(=O)(=O)Nc2ccccc2C(=O)NCC(=O)O)cc1`, the Potency result was “inactive”.
As to `COc1cc2nc(N3CCN(C(=O)c4ccco4)CC3)nc(N)c2cc1OC`, the Potency is 10.5 µM (active).
`Cn1ccc2cc3c(cc21)CCN3C(=O)Nc1cccnc1`: the Potency is 24.1 µM (active).
Consider `CCOC(=O)Nc1ccc(NCc2ccc(F)cc2)nc1N`, for which the Potency result was “inactive”.

A further assay concerns Zika virus NS2B-NS3 protease (unlinked complex). The assay is described as follows: Confirmatory screen GU AMC qHTS for Zika virus inhibitors (AID 1347153).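 For potency: enzyme at 25 nM with substrate at 10 µM below its Km of 18.3 µM; potency is the fitted concentration of half-maximal effect.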 Note: nearly all actives have a fitted effect of over 70% in size. Conditions: Recombinant NS2B-NS3 protease, AMC substrate fluorescence; series mostly up to 57.1 µM. The method in brief: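 Noncovalent NS2B hydrophilic domain/NS3 protease complex (25 nM) in 10 mM Tris-HCl pH 8.0, 0.01% Tween 20 was preincubated 15 min at room temperature with compounds. Then 10 µM AMC substrate (Km 18.3 µM) was added; fluorescence was read over 15 min and fitted to a 4-parameter Hill equation.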
A general note: Quantitative high-throughput screening tests each substance at several concentrations.
For `Cc1cnc(C(=O)NCCc2ccc(S(=O)(=O)NC(=O)NC3CCCCC3)cc2)cn1`, the Potency entry is “inactive”.
As for `O=C(c1ccc(F)cc1)C1CCN(CCn2c(=O)[nH]c3ccccc3c2=O)CC1`, the Potency entry is “inactive”.
Regarding `CC1COc2c(N3CCN(C)CC3)c(F)cc3c(=O)c(C(=O)O)cn1c23` (stereo not given), the Potency was 27.1 µM (active).
On the same count and under the same terms, under `C[C@H]1c2cccc(O)c2C(O)=C2C(=O)[C@]3(O)C(O)=C(C(N)=O)C(=O)[C@@H](N(C)C)[C@@H]3[C@@H](O)[C@@H]21` stands “inactive”; under `CC(C)(C)C(=O)Oc1ccc(S(=O)(=O)Nc2ccccc2C(=O)NCC(=O)O)cc1`, “inactive”.
Still for that read-out and setting: under `Cn1ccc2cc3c(cc21)CCN3C(=O)Nc1cccnc1` stands 27.1 µM (active).
As for `CCOC(=O)Nc1ccc(NCc2ccc(F)cc2)nc1N`, the Potency result is “inactive”.

In the next assay the test system is Zika virus NS2B-NS3 protease. Briefly: Primary screen GU AMC qHTS for Zika virus inhibitors (AID 1347154). Note: nearly all actives have a fitted effect of over 70% in size. Note: potency is the fitted concentration of half-maximal effect. Conditions: Zika NS2B-NS3 unlinked protease, AMC fluorogenic substrate; series mostly up to 54.1 µM. The method in brief:
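Unlinked Zika NS2B hydrophilic domain/NS3 protease domain noncovalent complex (25 nM final) in 10 mM Tris-HCl pH 8.0, 0.01% Tween 20, with AMC peptide substrate. Fluorescence (ex 340, em 450 nm) change over 15 min, room temperature; percent inhibition fitted to 4-parameter Hill equation.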
Consider `O=c1[nH]cc(F)c(=O)[nH]1`, for which the Potency result is “inactive”.
As for `COc1ccc2c(c1)c(CC(=O)O)c(C)n2C(=O)c1ccc(Cl)cc1`, the Potency result is “inactive”.
As for `CCN1CCCC1CNC(=O)c1cc(S(=O)(=O)CC)c(N)cc1OC` (stereo not given), the Potency result is “inactive”.
Consider `O=C(c1ccc(F)cc1)C1CCN(CCn2c(=O)[nH]c3ccccc3c2=O)CC1`, for which the Potency result was “inactive”.
With `CCc1cccc2c3c([nH]c12)C(CC)(CC(=O)O)OCC3` (stereo not given), the Potency result was “inactive”.
`CC1COc2c(N3CCN(C)CC3)c(F)cc3c(=O)c(C(=O)O)cn1c23` (stereo not given): the Potency is 28.7 µM (active) and 24.1 µM (active).
Still for that read-out and setting: for `Cn1c(=O)c2[nH]cnc2n(C)c1=O` the value was “inactive”.
In the case of `COc1ccc(C2CNC(=O)C2)cc1OC1CCCC1` (stereo not given), the Potency result was “inactive”.
Still for that read-out and setting: under `Fc1ccc([C@@H]2CCNC[C@H]2COc2ccc3c(c2)OCO3)cc1` stands “inactive”.
The same measure, in the same setting: under `CC(C)(C)C(=O)Oc1ccc(S(=O)(=O)Nc2ccccc2C(=O)NCC(=O)O)cc1` stands “inactive”.
On to `Cc1cc(C(C)(C)C)cc(C)c1CC1=NCCN1`, for which the Potency result was “inactive”.
Consider `CCOC(=O)c1ncn2c1CN(C)C(=O)c1cc(F)ccc1-2`, for which the Potency result was “inactive”.
For the molecule `Cn1c(=O)c2c(ncn2C)n(C)c1=O`, the Potency entry is “inactive”.
Take `COc1ccccc1OCCNCC(O)COc1cccc2[nH]c3ccccc3c12` (stereo not given): the Potency result is “inactive”.
The same measure, in the same setting: under `NCCCCCC(=O)O` stands “inactive”; under `COc1cc2nc(N(C)CCCNC(=O)C3CCCO3)nc(N)c2cc1OC` (stereo not given), 8.09 µM (active) and 21.5 µM (active); under `CN(C)c1nc(N(C)C)nc(N(C)C)n1`, “inactive”.
As to `CN1CCC(=C2c3ccccc3C=Cc3ccccc32)CC1`, the Potency entry is “inactive”.
As for `Cc1ccc(-c2cc(C(F)(F)F)nn2-c2ccc(S(N)(=O)=O)cc2)cc1`, the Potency result is “inactive”.
With `CN1C(C(=O)Nc2ccccn2)=C(O)c2ccccc2S1(=O)=O`, the Potency entry was “inactive”.
Regarding `Cc1cc(C(C)(C)C)c(O)c(C)c1CC1=NCCN1`, the Potency entry was “inactive”.
On the same count and under the same terms, for `COc1cc2nc(N3CCN(C(=O)C4COc5ccccc5O4)CC3)nc(N)c2cc1OC` (stereo not given) the value was 9.07 µM (active) and 24.1 µM (active); for `NCCS(=O)(=O)O`, “inactive”; for `CN(C)CCC=C1c2ccccc2C=Cc2ccccc21`, “inactive”.
For the molecule `N[C@@H](Cc1c[nH]c2ccc(O)cc12)C(=O)O`, the Potency result was “inactive”.
Regarding `O=c1c(O)c(-c2ccc(O)c(O)c2)oc2cc(O)cc(O)c12`, the Potency result is “inactive”.
Take `Clc1ccc2c(c1)C(N1CCNCC1)=Nc1ccccc1O2`: the Potency entry was “inactive”.
`Clc1ccccc1C(c1ccccc1)(c1ccccc1)n1ccnc1`: the Potency entry was “inactive”.

In a further assay the test system is Zika virus NS2B-NS3 protease (unlinked complex). Briefly: Primary screen GU Rhodamine qHTS for Zika virus inhibitors: Unlinked NS2B-NS3 protease assay (AID 1347159). Note: nearly all actives have a fitted effect of over 60% in size. Conditions: Recombinant ZIKV NS2B-NS3 protease, Rhodamine110 substrate fluorescence; series mostly up to 107 µM. In a few lines: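 Buffer 10 mM Tris-HCl pH 8.0, 0.01% Tween 20. Unlinked protease 25 nM; compound preincubation 15 min, RT, protected from light. Substrate Rhod110, 1.5 microM; ~15% conversion in 15 min.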
As for `O=C(c1ccc(F)cc1)C1CCN(CCn2c(=O)[nH]c3ccccc3c2=O)CC1`, the Potency result was “inactive”.
As for `Cc1ccc(-c2cc(C(F)(F)F)nn2-c2ccc(S(N)(=O)=O)cc2)cc1`, the Potency result was “inactive”.
Consider `Cc1cc(C(C)(C)C)c(O)c(C)c1CC1=NCCN1`, for which the Potency result is “inactive”.
Turning to `Clc1ccc2c(c1)C(N1CCNCC1)=Nc1ccccc1O2`, the Potency result is “inactive”.

Another assay deals with Zika virus NS2B-NS3 protease (linked construct). The assay is described as follows: Primary screen NINDS Rhodamine qHTS for Zika virus inhibitors (AID 1347160). Note: nearly all actives have a fitted effect of over 55% in size. Conditions: purified NS2B-NS3 protease, Rhodamine110 substrate fluorescence; series mostly up to 57.1 µM. The method in brief: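 Aprotinin served as in-plate control. Conditions: 25 nM linked NS2B-NS3, pH 8.0 Tris buffer, titrated compounds, 15 min preincubation and 15 min reaction with 1.5 microM Rhod110 substrate at room temperature.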
In the case of `O=C(c1ccc(F)cc1)C1CCN(CCn2c(=O)[nH]c3ccccc3c2=O)CC1`, the result was inactive.
Consider `Cc1ccc(-c2cc(C(F)(F)F)nn2-c2ccc(S(N)(=O)=O)cc2)cc1`, for which the molecule was called inactive.
On to `Cc1cc(C(C)(C)C)c(O)c(C)c1CC1=NCCN1`, for which the molecule was called inactive.
`Clc1ccc2c(c1)C(N1CCNCC1)=Nc1ccccc1O2`: the molecule was classed as inactive.

System in the next assay: not listed separately
The assay is described as follows: Confirmatory screen NINDS Rhodamine qHTS for Zika virus inhibitors (AID 1347161). Note: nearly all actives have a fitted effect of over 60% in size. Note: potency is the fitted concentration of half-maximal effect. Conditions: purified enzyme assay, Rhodamine110 substrate fluorescence, 15 min; series mostly up to 114 µM. The method in brief:
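Purified linked NS2B-NS3 protease (NS2B hydrophilic domain joined to NS3 protease by flexible linker), 25 nM in 10 mM Tris-HCl pH 8.0, 0.01% Tween 20. Compounds titrated, 15 min preincubation at room temperature; 1.5 microM Rhodamine110 substrate, FITC fluorescence change over 15 min.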
As for `Cc1cnc(C(=O)NCCc2ccc(S(=O)(=O)NC(=O)NC3CCCCC3)cc2)cn1`, the Potency entry is “inactive”.
For the molecule `O=C(c1ccc(F)cc1)C1CCN(CCn2c(=O)[nH]c3ccccc3c2=O)CC1`, the Potency entry was “inactive”.
The same measure, in the same setting: under `CC1COc2c(N3CCN(C)CC3)c(F)cc3c(=O)c(C(=O)O)cn1c23` (stereo not given) stands “inactive”; under `C[C@H]1c2cccc(O)c2C(O)=C2C(=O)[C@]3(O)C(O)=C(C(N)=O)C(=O)[C@@H](N(C)C)[C@@H]3[C@@H](O)[C@@H]21`, 62.1 µM (active).
On to `CC(C)(C)C(=O)Oc1ccc(S(=O)(=O)Nc2ccccc2C(=O)NCC(=O)O)cc1`, for which the Potency result was “inactive”.
Take `COc1cc2nc(N3CCN(C(=O)c4ccco4)CC3)nc(N)c2cc1OC`: the Potency entry is “inactive”.
`Cn1ccc2cc3c(cc21)CCN3C(=O)Nc1cccnc1`: the Potency is 62.2 µM (active).
Take `CCOC(=O)Nc1ccc(NCc2ccc(F)cc2)nc1N`: the Potency entry was “inactive”.
As to `O=c1c(O)c(-c2ccc(O)c(O)c2)oc2cc(O)cc(O)c12`, the Potency is 50.1 µM (active).

Source of the values: PubChem BioAssay (NCATS).
